Measurements as given in PubChem BioAssay (NCI).
Where “and” joins values, the source holds several entries; their conditions need not be identical. Equal values may be shown once. Compounds without any hit were thinned out: in the full panel of roughly 83,000, 20% have a hit.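 Treatment: one concentration, 48 hours, 96-well format. Scoring: percent growth, with anything below 10 considered active.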 Calls of active or inactive are those of the source.

Experiments:
Assay in all cases: NCI-60 one-dose screen, 48 h (100 = growth as untreated, 0 = no growth, -100 = all killed)
Conditions in all cases: 10 µM unless noted
[1] = system: SK-MEL-2 melanoma
[2] = system: SN12C renal
[3] = system: UO-31 renal
[4] = system: TK-10 renal
[5] = system: ACHN renal
[6] = system: CAKI-1 renal
[7] = system: A498 renal
[8] = system: CCRF-CEM leukemia
[9] = system: MOLT-4 leukemia
[10] = system: EKVX NSCLC

Measured: growth

CCOC(=O)c1csc(N)n1
inactive: [1] 103% | [2] 100% and 105% | [3] 88.5% and 91.9% | [4] 111% and 97.3% | [5] 102% and 104% | [6] 66.6% | [7] 93.5% | [8] 91% and 98.5% | [9] 79.3% and 106%

Cc1cc(NC(=O)NC(=O)c2ccccc2N(C)C)ccc1Oc1ncc(Br)cn1
inactive: [1] 48% and 60.5% | [2] 51.6% and 51.3% | [3] 24.2% and 56.1% | [4] 36.5% and 63.1% | [6] 25.9% and 38.2% | [7] 15.2% and 10.6% | [9] 19.5% and 26.5%
4.54% (active) and 17.5% (inactive): [8]
-17% (active) and 56.7% (inactive): [5]

CN1C2C=CC(=O)C1C1C(=O)N(c3ccccc3)C(=O)C12 (stereo not drawn)
inactive: [1] 46.2% | [2] 60.2% | [3] 53.9% | [5] 63.9% | [6] 28% | [7] 106% | [8] 50.5% | [9] 74.4%

CC(=O)Nc1ccc(OC(C)=O)cc1
6.69% (active) and 106% (inactive): [8]
-40.5% (active) and 65.6% (inactive): [7]
inactive: [2] 20.2% and 102% | [3] 21.8% and 98.6% | [5] 26.8% and 110% | [6] 17.8% and 98.8% | [9] 15.2% and 117%
-16.6% (active) and 111% (inactive): [1]

O=C(O)c1cccc(Br)c1
inactive: [1] 105% | [2] 104% | [3] 68.5% and 88.8% | [4] 108% and 93.6% | [6] 102% and 99% | [7] 99.8% and 83% | [8] 99.7% and 101% | [9] 85.9% and 96.2%

COc1ccc2nccc(Cl)c2c1
inactive: [1] 97.4% | [10] 101% | [2] 98.7% | [5] 106% | [6] 97.3% | [7] 95.1% | [8] 109% | [9] 106%

CCN(CC)Cc1cc2[nH]c3c4ccc(Cl)cc4ncc3c2cc1OC
inactive: [1] 160% and 97.9% | [2] 72.9% and 78.8% | [3] 110% and 66.2% | [4] 123% and 89.8% | [5] 83.7% and 73.4% | [6] 31.9% and 81.3% | [7] 146% and 106% | [9] 40.4%

COCCNC(C)=O
inactive: [1] 105% | [2] 97.7% | [4] 102% | [5] 110% | [6] 98.5% | [7] 89.6% | [8] 113% | [9] 119%

CC(=O)/C(N=Nc1ccc(S(=O)(=O)c2ccc(N=N/C(C(C)=O)=C(/C)O)cc2)cc1)=C(\C)O
inactive: [1] 117% | [2] 110% | [5] 104% | [6] 100% | [7] 100% | [8] 85.9% | [9] 100%

CC(=O)Oc1cc(C)c(OC(C)=O)c(C)c1C
inactive: [1] 102% | [2] 98.9% | [4] 124% | [5] 100% | [6] 77.4% | [7] 109% | [8] 100% | [9] 109%

OCc1ccccc1F
inactive: [1] 26.3% | [2] 84.5% | [3] 84.7% | [4] 107% | [6] 18.7% | [7] 98.5% | [8] 83.9% | [9] 91.8%
active: [5] 6.49%

CC1CCC(=O)N1c1ccc(N)cc1 (stereo not drawn)
inactive: [1] 99.7% | [2] 106% | [3] 93.7% | [4] 94.8% | [5] 104% | [6] 102% | [7] 98.4% | [9] 105%

O=C1CCC(=O)N1CC1CC2CCC1C2 (stereo not drawn)
inactive: [1] 97.5% and 111% | [2] 94% and 82.3% | [4] 94.4% and 83.7% | [5] 100% and 92.2% | [6] 67.2% and 91.1% | [7] 119% and 103% | [9] 54.1% and 111%

O=C(N=C1C(=O)C2(CCCCC2)C2(N=C(c3ccccc3)OC2=O)C12CCCCC2)c1ccccc1 (stereo not drawn)
inactive: [1] 76% | [2] 77.8% | [3] 58.5% | [4] 86.2% | [5] 80.5% | [6] 70.9% | [7] 98.2% | [9] 50.5%

NC1=NC(c2ccccc2)N=C(Nc2ccccc2)N1 (stereo not drawn)
inactive: [1] 100% and 84.3% | [2] 98.6% and 99.1% | [4] 94% and 102% | [5] 97.9% and 84.1% | [6] 74.2% and 93.8% | [7] 96.3% and 110% | [8] 49.6% and 95.1% | [9] 65.7% and 71.4%

O=c1[nH]c(=S)[nH]n1C(=S)n1[nH]c(=S)[nH]c1=O
inactive: [1] 106% | [10] 105% | [2] 101% | [5] 99.3% | [6] 94.8% | [7] 109% | [8] 93.6% | [9] 112%

COc1ccc2oc3cc(NCCN(C)C)ccc3c(=O)c2c1
inactive: [1] 108% and 107% | [10] 85.9% | [2] 81.7% and 64.2% | [5] 74.5% and 58.9% | [6] 77.2% and 63.5% | [7] 121% and 85.7% | [8] 70.3% | [9] 80.3% and 50.9%

COc1cc(NCCCCCCCNC(C)C)c2nccc(C)c2c1
inactive: [1] 103% and 126% | [2] 78% and 61.7% | [3] 38.4% and 47.1% | [4] 90.3% and 67.6% | [5] 91.8% and 67.3% | [6] 87.7% and 45.5% | [7] 80.5% and 49.2% | [8] 92.7% | [9] 80%

Cc1onc(-c2c(F)cccc2Cl)c1-c1ncc(-c2ccc(Cl)cc2)o1
inactive: [1] 104% and 80% | [2] 71.9% and 37.3% | [3] 53.4% and 37.7% | [4] 84% and 53.8% | [5] 46.1% and 31.3% | [6] 14% and 32% | [7] 69.8% and 85.8% | [8] 41.5% | [9] 42.4% and 16.1%

N#Cc1ccc(/C=C/C(=O)c2ccccc2)cc1
active: [3] -37.5%
-35.1% (active) and 29.4% (inactive): [9]
17.6% (inactive) and 3.61% (active): [8]
inactive: [1] 90.7% | [2] 96.2% and 92.6% | [4] 98.9% and 55.8% | [5] 112% and 92.9% | [7] 112% and 84.1%

COc1ccc(-n2[nH]c3c(cnc4ccccc43)c2=O)cc1
inactive: [1] 79.5% and 111% | [2] 85% and 95% | [3] 70.7% | [4] 90% and 93.4% | [5] 95.9% and 107% | [6] 68.3% and 95.9% | [7] 93.7% and 91.9% | [8] 101% | [9] 108% and 99.9%

CC1(C)OC(=O)C(=Cc2ccc(C#N)cc2)C(=O)O1
inactive: [2] 104% and 112% | [3] 94.3% and 87.1% | [4] 98.3% and 101% | [6] 102% and 99.3% | [7] 104% and 94.8% | [9] 103% and 80.1%

OC1CCCN(Cc2ccccc2)C1 (stereo not drawn)
inactive: [10] 116% | [2] 98.5% | [3] 88.5% | [4] 97.4% | [5] 106% | [6] 105% | [7] 96.2% | [8] 98.4% | [9] 92.5%

CC1=CC(=O)c2cccc(NC3=NCCO3)c21
inactive: [10] 98.9% | [2] 95.1% | [4] 98.3% | [6] 94.2% | [7] 110% | [8] 108% | [9] 111%

N#Cc1c(N)nc2c(c(-c3ccc(Cl)cc3)nn2-c2ccccc2)c1C#N
inactive: [10] 83% [100 µM] | [2] 105% [100 µM] | [3] 96.6% [100 µM] | [4] 128% [100 µM] | [5] 86.9% [100 µM] | [6] 108% [100 µM] | [7] 113% [100 µM] | [8] 98.9% [100 µM] | [9] 114% [100 µM]
